KDM4E inh: blocks human JMJD2E demethylase activity | B2RXH2 | JMJD2E catalytic domain, FDH-coupled NADH fluorescence (FDH is formaldehyde dehydrogenase) | Potency, µM (titrated, usually from 57.1 µM), for the others: top-dose activity change, negative = inhibition, actives largely listed as inhibitors | hit rate 1.6% among 230,000 | AID 2147; active means well fitted inhibition curve with a large enough effect, not every such curve was filed as active; inconclusive means small, poorly fitted or top-dose-only effect, or another doubt; inactive means no such curve, though single readings can be large or run the other way;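 further: potency means the concentration at half of the fitted maximal effect; 0% = wells with enzyme and -100% = buffer wells without enzyme; nearly all actives have a fitted effect of over 50% in size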
Target sequence (B2RXH2 1-337 limits assumed): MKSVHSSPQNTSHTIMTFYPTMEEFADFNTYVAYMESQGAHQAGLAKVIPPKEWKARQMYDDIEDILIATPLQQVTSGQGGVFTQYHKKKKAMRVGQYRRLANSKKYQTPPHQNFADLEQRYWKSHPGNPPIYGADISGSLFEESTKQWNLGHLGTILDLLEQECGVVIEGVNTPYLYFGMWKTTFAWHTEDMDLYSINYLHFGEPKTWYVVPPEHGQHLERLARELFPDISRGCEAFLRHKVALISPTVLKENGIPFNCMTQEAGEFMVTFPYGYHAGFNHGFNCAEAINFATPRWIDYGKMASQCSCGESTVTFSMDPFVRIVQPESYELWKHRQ
VDR inh: blocks the human vitamin D receptor; Potency, µM, for inactives: max response, negative = inhibition, hits mostly inhibitors; P11473; VDR-SRC2-3 peptide fluorescence polarization, 2 h; AID 504847; hit rate 0.93% among 400,000; further: potency means the concentration at half of the fitted maximal effect; on the % scale 0 is the no-effect control and ±100 the full control effect
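Two reagent solutions held at 4 deg C in the dark were dispensed, compounds pinned at 23 nl, and the mixture incubated 2 h at room temperature. Read-out: fluorescence polarization of VDR–SRC2-3 peptide binding.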
RGS12 GoLoco inh: inhibitors of human Gai1-RGS12 GoLoco interaction (red fluorophore) | hit rate 0.44% among 230,000 | Gai1:RGS12 GoLoco peptide FP, rhodamine, 10 min | Potency, µM (top dose mostly 61.6 µM), inactives show top-dose activity, negative = inhibition, hits mostly inhibitors | P63096; active means well fitted inhibition curve with a large enough effect, not every such curve was filed as active; inactive means no such curve, though single readings can be large or run the other way; further: potency means the concentration at half of the fitted maximal effect; on the % scale 0 is the no-effect control and ±100 the full control effect; nearly all actives have a fitted effect of over 30% in size
Target sequence (P63096 whole entry, looked up): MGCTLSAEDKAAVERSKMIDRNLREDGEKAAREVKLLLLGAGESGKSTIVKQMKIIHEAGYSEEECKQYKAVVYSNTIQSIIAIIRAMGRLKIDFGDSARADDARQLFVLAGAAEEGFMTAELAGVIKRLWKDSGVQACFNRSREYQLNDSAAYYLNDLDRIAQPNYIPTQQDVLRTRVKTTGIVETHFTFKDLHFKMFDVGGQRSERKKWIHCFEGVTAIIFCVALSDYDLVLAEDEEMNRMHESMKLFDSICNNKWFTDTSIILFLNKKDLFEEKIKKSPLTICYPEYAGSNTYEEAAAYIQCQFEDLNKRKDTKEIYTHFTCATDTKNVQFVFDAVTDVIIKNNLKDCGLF
HTT cytoprotect: Huntington cell model cytoprotection by ATP luminescence; PC12 HTT-Q103 induced, cytoprotection, ATP luminescence, 40 h; AID 1471; Potency, µM (doses to about 56.4 µM), for inactives: cytoprotection (ATP increase), hits mostly activators; hit rate 0.14% among 230,000; further: potency means the concentration at half of the fitted maximal effect; % of control where 0% means no effect; nearly all actives have a fitted effect of over 45% in size
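ATP quantification (ATPlite) reports survival of PC12 cells in which tebufenozide, 100 nM final, switches on Htt exon 1 with 103 glutamines linked to GFP; compounds are titrated.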
HttQ103 aggreg: reduces HttQ103-GFP aggregates in PC12 cells. PC12 HttQ103-GFP aggregates, Acumen cytometry, 40 h. Potency, µM (titrated, usually from 46.1 µM), for the others: at the highest dose activity change, negative = inhibition, most hits filed as inhibitors. hit rate 1.1% among 220,000. AID 1688; further: potency means the concentration at half of the fitted maximal effect; on the % scale 0 is the no-effect control and ±100 the full control effect; nearly all actives have a fitted effect of over 60% in size
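PC12 cells with ecdysone-inducible HTT exon1 Q103-GFP, induced by 100 nM tebufenozide, given compounds in a concentration series. GFP aggregates (1–25 um, 6 SD above background) counted in lysates by laser-scanning cytometry, 488 nm excitation.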
Coupling enz: coupling enzyme interference in Giardia aldolase counter-screen; hit rate 0.67% among 290,000; AID 2472; activity change, negative = inhibition, % at 58.2 µM, hits read low; coupling enzyme system counterscreen, AmpLite Red fluorescence; in the data active means activity change below about -30%; further: on the % scale 0 is the no-effect control and ±100 the full control effect
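Coupling enzymes only (glyceraldehyde-3-phosphate) + compound, at 57.5 uM final, 10 min RT; add substrate/coupling/AmpLite Red mix, 20 min RT; fluorescence ex 525/em 598 nm. Actives flag coupling-system interference.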
An asterisk follows results filed as active; ! = not confirmed by another sample; [ ] = dose if it differs, or a comment. The list is not random: actives were taken first. Their share in the collection is about 2.3%. Unless noted, the call rests on the fitted dose curve; in most records, active means well fitted curve in the direction sought with a large enough effect; inconclusive means small, poorly fitted or top-dose-only effect, or another doubt; inactive means no such curve, though single readings can be large; an effect the other way counts as inactive or inconclusive.

Results for CC(=O)c1sc2c(c1C)c(=O)n(-c1ccc(Cl)cc1)c(=O)n2Cc1ccc(Cl)cc1 ?
VDR inh: 5%

How did CN1CCCN(Cc2nc(-c3cccc(C(F)(F)F)c3)no2)CC1 do in these assays?
KDM4E inh: -6%; VDR inh: -6%; RGS12 GoLoco inh: 5%; HTT cytoprotect: -54%; HttQ103 aggreg: -2%; Coupling enz: 0

How did COCCN(CC(=O)NCC1CCCO1)C(=O)CCC(=O)Nc1ccccn1 (stereo unspecified) do in these assays?
KDM4E inh: 5%; VDR inh: 35µM*; RGS12 GoLoco inh: -2%; HTT cytoprotect: -10%; HttQ103 aggreg: 5%; Coupling enz: 0

How did O=C(/C=C/c1cccc([N+](=O)[O-])c1)c1ccco1 do in these assays?
VDR inh: inconclusive; Coupling enz: 0

How did c1c[nH]c(CN2CCOCC2)n1 do in these assays?
RGS12 GoLoco inh: 1%[14.2 µM]; HTT cytoprotect: -10%[10 µM]

How did CC1=C(CCC(=O)O)c2cc3nc(cc4[nH]c(cc5[nH]c(cc1n2)c(C)c5C(C)O)c(C)c4C(C)O)C(C)=C3CCC(=O)O (stereo unspecified) do in these assays?
KDM4E inh: -1%; VDR inh: 18µM*; RGS12 GoLoco inh: 13µM*; Coupling enz: -8

Results for O=C(C[n+]1ccc(Cc2ccccc2)cc1)Nc1ccc([N+](=O)[O-])cc1Cl ?
KDM4E inh: 2%; VDR inh: -10%; RGS12 GoLoco inh: 17%; HttQ103 aggreg: inconclusive; Coupling enz: 4

How did Cc1cc(C(=O)COC(=O)c2cc(O)c3ccccc3c2O)c(C)n1CC1CCCO1 (stereo unspecified) do in these assays?
KDM4E inh: 28µM*; VDR inh: 71µM*; RGS12 GoLoco inh: -8%; HTT cytoprotect: -122%; HttQ103 aggreg: -17%; Coupling enz: -46*

How did CCN(CC)S(=O)(=O)c1ccc(-c2csc(C)n2)cc1 do in these assays?
KDM4E inh: 9%; VDR inh: 22µM*; RGS12 GoLoco inh: 5%; HTT cytoprotect: -127%; HttQ103 aggreg: -22%; Coupling enz: 5

What do the screens show for `Cc1cc([N+](=O)[O-])nn1CC(=O)N/N=C/c1ccccc1Br`?
KDM4E inh: 6%; VDR inh: 1%; RGS12 GoLoco inh: 4%; HTT cytoprotect: 27%[10 µM]; HttQ103 aggreg: 11%[9.22 µM]; Coupling enz: 1

Results for CNC(=O)c1c(C)[nH]c(=S)c(C#N)c1-c1ccco1 ?
KDM4E inh: 32µM*; VDR inh: inconclusive; RGS12 GoLoco inh: -12%; HTT cytoprotect: 16%[10 µM]; HttQ103 aggreg: 11%[9.22 µM]; Coupling enz: -2

How did Cc1ccc(NC(=O)CC2SC(=O)N(c3ccccc3)C2=O)cc1 (stereo unspecified) do in these assays?
KDM4E inh: -10%; VDR inh: 28µM*; RGS12 GoLoco inh: -5%; HTT cytoprotect: -10%[10 µM]; HttQ103 aggreg: 2%; Coupling enz: -2

What do the screens show for `O=C(Nc1ccccc1)N1CCC2(CC1)CCN(C(=O)c1cnccn1)CC2`?
VDR inh: 1%; RGS12 GoLoco inh: 7%; HTT cytoprotect: 3.5µM*; Coupling enz: 1

Results for Cc1ccc(C(=O)Oc2oc(-c3ccccc3)nc2C=Nc2ccc(N(C)C)cc2)cc1 ?
KDM4E inh: -13%; VDR inh: -21%; RGS12 GoLoco inh: 3%; HTT cytoprotect: -57%[10 µM]; HttQ103 aggreg: 10%; Coupling enz: -5

What do the screens show for `Cn1c(=O)c([N+](=O)[O-])c(NCCCn2ccnc2)c2ccccc21`?
KDM4E inh: 12%; VDR inh: 2%; RGS12 GoLoco inh: 12%; HTT cytoprotect: 12%[10 µM]; HttQ103 aggreg: -4%[9.22 µM]; Coupling enz: 10

Results for O=C(c1ccccc1)c1ccc2nc(-c3ccco3)c(-c3ccco3)nc2c1 ?
KDM4E inh: inconclusive; VDR inh: 45µM*; RGS12 GoLoco inh: -27%; Coupling enz: -24

Results for CCOc1ccc(NC(=O)c2ccccc2NS(=O)(=O)c2ccc(F)cc2)c([N+](=O)[O-])c1 ?
KDM4E inh: -5%; VDR inh: -3%; RGS12 GoLoco inh: 6%; HTT cytoprotect: 6%[10 µM]; HttQ103 aggreg: 11µM*; Coupling enz: 6

Results for Cc1cc(O)c(C(C)C)cc1N=Cc1ccccc1[N+](=O)[O-] ?
VDR inh: 32µM*

Results for C=CCN1CCc2cc(O)c(O)cc2[C@H](c2ccccc2)C1 ?
KDM4E inh: 25µM*; RGS12 GoLoco inh: 5%; HTT cytoprotect: 7%; Coupling enz: -3

What do the screens show for `COC(=O)CCC(=O)OC1(C)C(=O)C2=CN(CC(C)C)C(c3ccc(OC)cc3)=CC2=C(Br)C1=O` (stereo unspecified)?
KDM4E inh: inconclusive; RGS12 GoLoco inh: 16%[14.2 µM]; HTT cytoprotect: 25%[10 µM]; HttQ103 aggreg: -26%[9.22 µM]; Coupling enz: -40*!

Results for O=C(C(=O)N(Cc1ccccc1)Cc1ccccc1)c1c(-c2ccccc2)[nH]c2ccccc12 ?
VDR inh: -12%

How did CCN(CC)C(=O)c1oc2ccc(S(=O)(=O)N3CC(C)CC(C)C3)cc2c1C (stereo unspecified) do in these assays?
VDR inh: -1%; Coupling enz: 3

Results for C[N+]1(CC2COC(c3ccccc3)(C3CCCCC3)O2)CCCCC1 (stereo unspecified) ?
VDR inh: 1%; HTT cytoprotect: -59%; HttQ103 aggreg: -24%

What do the screens show for `CC1=CC(=O)C=C(C)C1=NOc1ccccc1[N+](=O)[O-]`?
KDM4E inh: -3%; VDR inh: -11%; RGS12 GoLoco inh: -23%; HttQ103 aggreg: -5%; Coupling enz: -37*

How did CCOc1cc2c(C#N)c(N3CCNCC3)nc(N)c2c(N)n1 do in these assays?
KDM4E inh: inconclusive; VDR inh: -21%; RGS12 GoLoco inh: 11%; HTT cytoprotect: -17%; HttQ103 aggreg: -9%; Coupling enz: -2

Results for Oc1ccc(Br)cc1C1C=C(c2ccc3c(c2)OCO3)NC(c2ccc(F)c(Br)c2)N1 (stereo unspecified) ?
VDR inh: 50µM*

Results for CCc1ccc(C(=O)CN2C(=O)NC3(CCOc4ccccc43)C2=O)s1 (stereo unspecified) ?
VDR inh: 11%

How did CC(C)CC(NC(=O)OCc1ccccc1)C(=O)NC(Cc1ccccc1)C(=O)CCl (stereo unspecified) do in these assays?
VDR inh: 71µM*

Results for CCCCC/C=C\C/C=C\C/C=C\C/C=C\CCCC(=O)C(F)(F)F ?
VDR inh: 28µM*; RGS12 GoLoco inh: -7%; HTT cytoprotect: inconclusive; Coupling enz: -10

How did CCOc1ccc(NC(=O)CN(C)C(=O)c2cccnc2Sc2ccc(C)c(C)c2)cc1OCC do in these assays?
VDR inh: 7%; Coupling enz: 0

Screens: PubChem BioAssay, National Center for Advancing Translational Sciences (NCATS)
